Measurements taken from PubChem BioAssay.
Activity calls are given as the source filed them. Unless noted, the rule behind the calls is not given here.

What was measured:
[1] = tested on: XIP peptide (Xip251-270) binding; experiment: XIP fragment 251-270 binding compounds – biochemical, small-molecule microarray, fluorescence 635/667 nm, 0.1 µg/mL protein, primary screen (AID 1182); settings: fluorescent protein binding, 635 nm, higher = more signal, called active from +8 up or from −8 down
[2] = tested on: XIP peptide (Xip251-270); experiment: compounds binding XIP fragment 251-270 – biochemical, small-molecule microarray, fluorescence 635/667 nm, 0.5 µg/mL protein, primary screen (AID 1183); settings: fluorescence 635 nm, higher = more signal
[3] = blood-stage malaria parasite viability loss – strain 3D7, DAPI fluorescence, 100 nL, primary screen (AID 1184);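 note: parasites grown inside human red blood cells in medium with human serum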; settings: P. falciparum 3D7 growth, 3 d, higher = more signal
[4] = molecular target: Homeobox protein Hox-A13 (Mus musculus) (UniProt Q62424); experiment: disruptors of Hoxa13 oligonucleotide interaction – biochemical, fluorescence polarization, labeled oligonucleotide, primary screen (AID 1185); settings: Hoxa13:DNA binding, 15 min, higher = more signal, called active from +8 up or from −8 down
[5] = blockers of DNA damage checkpoint Chk1 activation – imaging, HeLa, hydroxyurea, phospho-Chk1 antibody, percent positive cells, primary screen (AID 1186); settings: hydroxyurea-induced phospho-Chk1 immunofluorescence imaging, higher = more signal
[6] = blockers of DNA damage checkpoint Chk1 activation – imaging, HeLa, hydroxyurea, phospho-Chk1 nuclear intensity, primary screen (AID 1187); settings: hydroxyurea-induced phospho-Chk1 immunofluorescence imaging, higher = more signal

Chain of Homeobox protein Hox-A13 (Mus musculus) (Q62424 whole entry, looked up): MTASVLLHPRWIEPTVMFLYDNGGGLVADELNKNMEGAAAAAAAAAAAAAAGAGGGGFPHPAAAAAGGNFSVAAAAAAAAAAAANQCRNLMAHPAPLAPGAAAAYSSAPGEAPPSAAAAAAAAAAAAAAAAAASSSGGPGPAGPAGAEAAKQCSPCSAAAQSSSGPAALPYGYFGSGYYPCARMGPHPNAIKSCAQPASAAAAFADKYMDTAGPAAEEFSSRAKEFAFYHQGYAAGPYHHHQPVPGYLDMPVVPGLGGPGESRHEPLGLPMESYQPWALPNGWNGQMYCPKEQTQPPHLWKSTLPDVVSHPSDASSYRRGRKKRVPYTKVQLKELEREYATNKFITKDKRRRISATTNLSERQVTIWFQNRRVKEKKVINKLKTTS

SMILES: CC(C)N1C(=O)c2ccccc2[C@@H](C(=O)NCCN2CCOCC2)[C@@H]1c1ccc(CO)cc1
- composite z-score [1]: 0.122 (inactive)
- composite z-score [2]: 0.0961
- z-score [3]: -0.22
- z-score [4]: -4.17 (inactive)
- z-score [5]: -0.0809 (inactive)
- z-score [6]: -0.264 (inactive)

SMILES: CN(C)C(=O)[C@]1(Cc2ccccc2CN=[N+]=[N-])N=C(c2ccc(OCCCO)cc2)O[C@@H]1c1ccccc1
- composite z-score [1]: 0.908 (inactive)
- composite z-score [2]: 0.738
- z-score [3]: -2.78
- z-score [4]: -6.11 (inactive)
- z-score [5]: -0.52 (inactive)
- z-score [6]: -0.266 (inactive)

SMILES: COc1cc(NN2C(C(O)c3ccco3)C=CC3C(=O)N(C)C(=O)C32)cc(OC)c1OC (stereo not given)
- composite z-score [1]: -0.0656 (inactive)
- composite z-score [2]: -0.423
- z-score [3]: -0.188
- z-score [4]: -3.41 (inactive)
- z-score [5]: 0.476 (inactive)
- z-score [6]: 0.18 (inactive)

SMILES: [N-]=[N+]=Nc1ccccc1[C@@H]1OC(c2ccc(OCCCO)cc2)=N[C@]1(Cc1ccccc1)C(=O)O
- composite z-score [1]: 0.315 (inactive)
- composite z-score [2]: 0.721
- z-score [3]: -1.85
- z-score [4]: -4.29 (inactive)
- z-score [5]: -0.178 (inactive)
- z-score [6]: 0.168 (inactive)

SMILES: COC(=O)C(CC#Cc1ccc2c(c1)[C@]1(C(=O)N2)[C@H](c2ccc(O)cc2)N2[C@H](c3ccccc3)[C@H](c3ccccc3)OC(=O)[C@H]2[C@@H]1C(=O)NC[C@H](O)c1ccccc1)C(=O)OC
- composite z-score [1]: 0.646 (inactive)
- composite z-score [2]: 0.42
- z-score [3]: 0.452
- z-score [4]: -3 (inactive)
- z-score [5]: -0.0427 (inactive)
- z-score [6]: -0.171 (inactive)

SMILES: COC(=O)[C@@]1(Cc2ccc(OC)cc2)[C@H]2c3cc(C(=O)N(C)C)n(Cc4ccc(OC(F)(F)F)cc4)c3C[C@H]2CN1C(=O)c1ccccc1
- composite z-score [1]: -0.202 (inactive)
- composite z-score [2]: 0.112
- z-score [3]: -1.42
- z-score [4]: -5.65 (inactive)
- z-score [5]: 0.154 (inactive)
- z-score [6]: -0.666 (inactive)

SMILES: CC1=C2[C@@H](CCc3ccccc3)OB(O)C[C@@H]2[C@@H]2C(=O)N(Cc3ccccc3)C(=O)[C@@H]2C1
- composite z-score [1]: 0.291 (inactive)
- composite z-score [2]: 0.629
- z-score [3]: 1.62
- z-score [4]: -7.81 (inactive)
- z-score [5]: 0.235 (inactive)
- z-score [6]: 0.264 (inactive)

SMILES: C=CCN1Cc2ccccc2[C@@H]2OC(c3ccc(OCCCO)cc3)=N[C@]2(CC=C)C1=O
- composite z-score [1]: 0.887 (inactive)
- composite z-score [2]: 0.794
- z-score [3]: -2.08
- z-score [4]: -1.62 (inactive)
- z-score [5]: -0.675 (inactive)
- z-score [6]: -1.39 (inactive)

SMILES: COc1ccc(C#Cc2ccc3c(c2)[C@]2(C(=O)N3)[C@H](c3ccc(O)cc3)N3[C@H](c4ccccc4)[C@H](c4ccccc4)OC(=O)[C@H]3[C@@H]2C(=O)Nc2nc3ccccc3s2)cc1
- composite z-score [1]: -0.52 (inactive)
- composite z-score [2]: 0.77
- z-score [3]: -1.31
- z-score [4]: -0.76 (inactive)
- z-score [5]: 0.372 (inactive)
- z-score [6]: 0.669 (inactive)

SMILES: Cc1ccc(S[C@]2(C(=O)NCCN3CCOCC3)CC(=O)N(Cc3ccccc3Cl)[C@@H]2c2ccc(CO)cc2I)cc1
- composite z-score [1]: 0.676 (inactive)
- composite z-score [2]: 0.433
- z-score [3]: -0.244
- z-score [4]: -2.18 (inactive)
- z-score [5]: 0.0327 (inactive)
- z-score [6]: 0.421 (inactive)

SMILES: C=C[C@H]1C(C(=O)OCC)=CC[C@@H](c2ccccc2)N1S(=O)(=O)c1ccc(C)cc1
- composite z-score [1]: 0.413 (inactive)
- composite z-score [2]: 0.635
- z-score [3]: -1.89
- z-score [4]: -2.34 (inactive)
- z-score [5]: -0.229 (inactive)
- z-score [6]: -0.732 (inactive)

SMILES: CC(C)C(O)C1C=CC2C(=O)N(c3ccccc3)C(=O)C2N1Nc1ccccc1 (stereo not given)
- composite z-score [1]: 1.33 (inactive)
- composite z-score [2]: 0.852
- z-score [3]: -0.752
- z-score [4]: -4.18 (inactive)
- z-score [5]: 0.436 (inactive)
- z-score [6]: 0.581 (inactive)

SMILES: COCCCNC(=O)[C@@]1(Sc2ccc(C)cc2)CC(=O)N(C2Cc3ccccc3C2)[C@@H]1c1ccc(CO)cc1
- composite z-score [1]: 0.33 (inactive)
- composite z-score [2]: 0.446
- z-score [3]: -1.52
- z-score [4]: -3.56 (inactive)
- z-score [5]: -0.0691 (inactive)
- z-score [6]: 0.0579 (inactive)

SMILES: C=C(COC)/C(=C/C[C@H](OC(=O)c1ccncc1)c1ccc(CO)o1)c1cnc2ccccc2c1
- composite z-score [1]: 1.02 (inactive)
- composite z-score [2]: 0.447
- z-score [3]: 0.834
- z-score [4]: -5.63 (inactive)
- z-score [5]: -0.429 (inactive)
- z-score [6]: -0.442 (inactive)

SMILES: CN(C)C(=O)[C@]1(CCC(=O)OC(C)(C)C)N=C(c2ccc(OCCCO)cc2)O[C@@H]1c1ccccc1CN=[N+]=[N-]
- composite z-score [1]: 0.0464 (inactive)
- composite z-score [2]: 0.649
- z-score [3]: -2.39
- z-score [4]: -4.57 (inactive)
- z-score [5]: -0.165 (inactive)
- z-score [6]: 0.152 (inactive)

SMILES: COc1ccc(C(=O)Nc2ccc(CN3C(=O)[C@]4(O[C@H](CC(=O)N5Cc6ccccc6C[C@H]5CO)[C@@H]([Si](C)(C)c5ccc(OC)cc5)[C@@H]4C)c4ccccc43)cc2)cc1
- composite z-score [1]: 1.22 (inactive)
- composite z-score [2]: 0.775
- z-score [3]: -2.31
- z-score [4]: 0.247 (inactive)
- z-score [5]: 0.714 (inactive)
- z-score [6]: 0.329 (inactive)

SMILES: CCOC(=O)C[C@H]1[C@H](OC(=O)c2cc3ccccc3oc2=O)[C@@H](NC(=O)c2ccccc2)c2cc(OCCCO)ccc2N1C(=O)c1ccccc1
- composite z-score [1]: -0.0879 (inactive)
- composite z-score [2]: 0.283
- z-score [3]: -1.66
- z-score [4]: -1.56 (inactive)
- z-score [5]: 0.171 (inactive)
- z-score [6]: -0.0272 (inactive)

SMILES: N#Cc1ccc(NN2C(C(O)c3ccc(Br)cc3)C=CC3C(=O)N(c4ccccc4)C(=O)C32)cc1 (stereo not given)
- composite z-score [1]: 1.13 (inactive)
- composite z-score [2]: 0.529
- z-score [3]: 0.401
- z-score [4]: -3.13 (inactive)
- z-score [5]: 0.0643 (inactive)
- z-score [6]: 0.0338 (inactive)

SMILES: COc1cc(NN2C(C(O)c3ccc(N(C)C)cc3)C=CC3C(=O)N(c4ccccc4)C(=O)C32)cc(OC)c1OC (stereo not given)
- composite z-score [1]: 0.596 (inactive)
- composite z-score [2]: 0.0721
- z-score [3]: -0.289
- z-score [4]: -4.2 (inactive)
- z-score [5]: 0.111 (inactive)
- z-score [6]: -0.0651 (inactive)

SMILES: CCCC[C@@H]1C[C@H]1[C@@H](NC(=O)c1cccs1)c1ccccc1C(F)(F)F
- composite z-score [1]: 0.269 (inactive)
- composite z-score [2]: 0.305
- z-score [3]: -1.27
- z-score [4]: 0.322 (inactive)
- z-score [5]: -0.0139 (inactive)
- z-score [6]: 0.364 (inactive)

SMILES: CCCC=C(CCC)[C@@H](NC(=O)C(C)(C)C)c1ccc(C(=O)OC)cc1
- composite z-score [1]: 0.158 (inactive)
- composite z-score [2]: -0.227
- z-score [3]: -1.47
- z-score [4]: -0.168 (inactive)
- z-score [5]: -0.75 (inactive)
- z-score [6]: -0.977 (inactive)

SMILES: CCCC=C(CCC)[C@@H](NC(=O)c1cccs1)c1ccc(C(=O)OC)cc1
- composite z-score [1]: -0.185 (inactive)
- composite z-score [2]: 0.285
- z-score [3]: -0.417
- z-score [4]: -0.907 (inactive)
- z-score [5]: -0.255 (inactive)
- z-score [6]: -0.354 (inactive)

SMILES: O=C(C1N=C(c2ccc(OCCCO)cc2)N(c2ccccc2)O1)N1CCCCC1 (stereo not given)
- composite z-score [1]: 2.64 (inactive)
- composite z-score [2]: 0.814
- z-score [3]: -0.603
- z-score [4]: -3.7 (inactive)
- z-score [5]: -0.216 (inactive)
- z-score [6]: 0.153 (inactive)

SMILES: CCCC=C(CCC)[C@@H](NS(=O)(=O)c1ccc(C(F)(F)F)cc1)c1ccccc1
- composite z-score [1]: 0.25 (inactive)
- composite z-score [2]: -0.0998
- z-score [3]: -1.5
- z-score [4]: -0.64 (inactive)
- z-score [5]: -0.0215 (inactive)
- z-score [6]: -0.157 (inactive)

SMILES: COCCOC(=O)N1C(=O)[C@@]2(c3cc(C#CC4(O)CCCCCC4)ccc31)[C@H](C(=O)Nc1nc3ccccc3s1)[C@H]1C(=O)O[C@H](c3ccccc3)[C@H](c3ccccc3)N1[C@@H]2c1ccc(O)cc1
- composite z-score [1]: 0.479 (inactive)
- composite z-score [2]: 0.817
- z-score [3]: 0.219
- z-score [4]: -1.09 (inactive)
- z-score [5]: -0.205 (inactive)
- z-score [6]: 0.0486 (inactive)
